Settings in all cases: concentration: 1 μM,replicates: in singlicate; n = 1
Test [1] concerns RPS6KA4(Kin.Dom.1-N-terminal).
Test [2] has as its system RPS6KA4(Kin.Dom.2-C-terminal).
For test [3], the system named is RPS6KA5(Kin.Dom.1-N-terminal).
For test [4], the system named is RPS6KA5(Kin.Dom.2-C-terminal).
The subject of test [5] is T1, RSK1(Kin.Dom.1-N-terminal).
T1 construct: gene RPS6KA1

The test system of test [6] is T2, RSK1(Kin.Dom.2-C-terminal).
T2 construct: gene RPS6KA1

The subject of test [7] is T3, RSK2(Kin.Dom.1-N-terminal).
T3 construct: gene RPS6KA3

In test [8] the test system is T4, RSK2(Kin.Dom.2-C-terminal).
T4 construct: gene RPS6KA3

Test [9] deals with T5, RSK3(Kin.Dom.1-N-terminal).
T5 construct: gene RPS6KA2

Test [10] relates to T6, RSK3(Kin.Dom.2-C-terminal).
T6 construct: gene RPS6KA2
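Further: KINOMEscan kinase panel screen.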

On to `FC(F)(F)c1cc(Br)cc(Nc2nccc(-c3cnn4ncccc34)n2)c1` [GW810578], for which the “%Inh” value in [1], in test [2], in test [3], in test [4], in test [5] and in [6] was 0% in each case. Further, the “%Inh” value in [7] was 17%; in test [8], 0%; in test [9] it was 3%; in test [10], 9%.
In the case of `CC(C)c1nc(-c2cccc(NS(=O)(=O)c3ccccc3)c2)c(-c2ccnc(Nc3ccc4c(c3)CN(C)CC4)n2)s1` [GSK1649598], the “%Inh” value in test [1] is reported as 33%; in [2] it was 0%; in test [3] it was 4%; in [4] it was 0%; in test [5], 73%; in test [6] it was 44%. Besides, the “%Inh” value in [7] is 10%; in test [8], 0%; in [9] it was 15%; in [10] it was 0%.
`C[C@@H]1CNc2c(sc3ccc4nc(-c5ccncc5)ccc4c23)C(=O)N1`: the “%Inh” value in [1] is 33%; in [2], 98.7%; in [3], 0%; in [4], 0%; in test [5] it was 0%; in [6], 0%. Further, the “%Inh” value in test [7] turned out to be 4%; in test [8] it was 0%; in test [9] it was 10%; in test [10] it was 33%.
With `CCNCC(Cc1ccccc1)NC(=O)c1cc(Br)c(-c2ccnc3[nH]ccc23)s1.Cl.Cl` (centres unmarked) [GSK1383280], the “%Inh” value in [1] amounted to 67%; in test [2] it was 21%; in test [3] it was 43%; in test [4] it was 22%; in test [5], 21%; in test [6], 18%. The “%Inh” value in test [7] is listed as 42%; in test [8], 0%; in test [9] it was 10%; in [10], 1%.
For `CCn1c(-c2nonc2N)nc2cncc(CNC3CCNCC3)c21.Cl` [SB-747651], the “%Inh” value in [1] was found to be 44%; in test [2] it was 6%; in test [3], 78%; in test [4], 0%; in test [5], 21%; in test [6], 0%. In addition, the “%Inh” value was 16% in [7], 6% in test [8], 7% in test [9] and 9% in test [10].
Consider `CS(=O)(=O)c1cccc(CNc2nc(Nc3ccc4c(c3)[C@@H]3C[C@@H]4CNC3=O)ncc2C(F)(F)F)c1`, for which the “%Inh” value in test [1] was found to be 33%; in [2], 0%; in [3] it was 0%; in test [4] it was 46%; in test [5], 66%; in test [6], 7%. Also, the “%Inh” value in [7] is 84%; in test [8], 0%; in test [9], 85%; in [10], 13%.
In the case of `CN1CCN(CCCNc2nccc(-c3c(-c4ccc(F)cc4)nn4cc(C(N)=O)ccc34)n2)CC1` [GW622475], the “%Inh” value is 13% in test [1]; 0% in test [2]; 19% in [3]; 14% in test [4]; 28% in [5]; 63% in [6]. Also, the “%Inh” value came out at 0% in [7], 100% in test [8], 12% in test [9] and 14% in [10].
Turning to `COC(=O)Nc1nc2cc(Oc3ccc(NC(=O)Nc4cc(C(F)(F)F)ccc4Cl)cc3)ccc2[nH]1.Cl` [GW697465], the “%Inh” value in test [1] was determined as 0%; in test [2] it was 0%; in test [3], 14%; in [4] it was 0%; in test [5] it was 0%; in test [6], 0%. Further, the “%Inh” value is 0% in [7], 10% in [8], 21% in [9] and 13% in test [10].
As for `Cn1ccc2ncnc(Oc3ccc(NC(=O)Nc4cnn(C(C)(C)C)c4)c(Cl)c3)c21`, the “%Inh” value worked out at 0% in [1]; 5% in [2]; 32% in test [3]; 0% in test [4]; 0% in test [5]; 27% in test [6]. The “%Inh” value in test [7] is 11%; in test [8], 0%; in test [9] it was 0%; in test [10], 9%.
With `Cn1ccc2ncnc(Oc3ccc(NC(=O)Nc4cc(C(C)(C)C)on4)c(Cl)c3)c21`, the “%Inh” value in test [1] is recorded as 0%; in test [2] it was 13%; in test [3] it was 0%; in [4], 6%; in [5], 0%; in test [6] it was 17%. Besides, the “%Inh” value in test [7] amounted to 16%; in test [8], 1%; in test [9], 0%; in test [10] it was 8%.
Take `CC(=O)c1c(-c2ccncc2)[nH]c(-c2ccncc2)c1C` [GW493036]: the “%Inh” value in [1] stood at 34%; in test [2], 0%; in [3], 0%; in [4], 61%; in test [5], 26%; in test [6], 0%. Besides, the “%Inh” value in test [7] was 0%; in [8], 0%; in test [9] it was 0%; in [10], 7%.
In the case of `Cc1cccc2c(-c3ccncc3)c(-c3ccc(F)cc3)nn12.Cl` [GW461487], the “%Inh” value in [1] amounted to 0%; in [2], 0%; in test [3], 0%; in test [4], 6%; in [5], 11%; in [6], 51%. Further, the “%Inh” value in test [7] was 3%; in test [8], 32%; in test [9], 0%; in [10], 19%.
Consider `NC(=O)c1ccc(-c2cc3ncnc(SCC(=O)O)c3s2)cc1`, for which the “%Inh” value in [1] amounted to 0%; in test [2], 24%; in test [3], 7%; in test [4] it was 0%; in test [5], 0%; in test [6], 0%. The “%Inh” value was 1% in [7], 0% in test [8], 2% in test [9] and 7% in [10].
Take `C[C@@H](Oc1cc(-n2cnc3cc(-c4ccncc4)ccc32)sc1C(N)=O)c1ccccc1Cl` [GSK479719]: the “%Inh” value in test [1] came out at 46%; in [2], 0%; in test [3] it was 9%; in [4], 0%; in test [5] it was 11%; in [6], 7%. Besides, the “%Inh” value amounted to 42% in test [7], 4% in [8], 30% in [9] and 21% in test [10].
Regarding `COc1cccc(CNC(=O)NC2CCN(c3ccnc(Nc4cc(OC)c(OC)c(OC)c4)n3)C2)c1` (centres unmarked) [GSK1379765], the “%Inh” value came to 1% in test [1]; 0% in test [2]; 0% in test [3]; 0% in [4]; 17% in test [5]; 0% in test [6]. In addition, the “%Inh” value in test [7] amounted to 7%; in test [8] it was 29%; in test [9] it was 22%; in test [10], 1%.
In the case of `COc1cc2ncn(-c3cc(OCC4CCCCC4)c(C(N)=O)s3)c2cc1OC` [GSK204559], the “%Inh” value in test [1] is recorded as 7%; in test [2] it was 0%; in test [3], 28%; in test [4], 0%; in [5], 8%; in test [6] it was 0%. Also, the “%Inh” value is listed as 7% in [7], 30% in test [8], 22% in test [9] and 8% in test [10].
Consider `CC(=O)Nc1ccc(-c2cc3ncnc(SCC(=O)O)c3s2)cc1`, for which the “%Inh” value in test [1] turned out to be 6%; in test [2] it was 47%; in test [3] it was 0%; in test [4], 15%; in test [5] it was 0%; in test [6] it was 25%. The “%Inh” value is on record as 0% in test [7], 0% in [8], 14% in [9] and 19% in test [10].

These data come from publication PMC5540273 (PLoS ONE, 2017).
